Experimental data: PubChem BioAssay (EPA / NIEHS)
Records with an inconclusive call do not appear. Calls of active or inactive are those of the source. How the source made its calls, unless noted: active means hit-call score of the fitted dose curve at least 0.9, where 1 is the maximum; inactive means score below 0.9.

What was measured:
[1] = read-out: E-selectin (Homo sapiens) (UniProt P16581); test: BSK_3C_Eselectin: BioMAP Diversity Plus: 3C Assay for Eselectin Biomarker Activity (AID 2283015); conditions: primary human endothelial cells (HUVEC); actives raise or lower the signal;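 further: cell surface E-selectin protein quantified by ELISA 24 h after dosing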
Outline: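 Endpoint derived by bidirectional fitting against DMSO vehicle; signal is ELISA-detected E-selectin from primary HUVEC at 24 h post-dosing, with parallel SRB staining (0.1% SRB, 560 nm) flagging cytotoxicity.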

[2] = read-out: Interleukin-1 alpha (IL1a), IL1A (gene 3552); test: BSK_BE3C_IL1a: BioMAP Diversity Plus: BE3C Assay for Interleukin-1 alpha (IL1a) Biomarker Activity (AID 2283016); conditions: primary human bronchial epithelial cells; actives raise or lower the signal
Outline: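 BE3C primary human bronchial epithelium; cpd 24 h; IL-1a by ELISA; bidirectional fit vs DMSO; parallel SRB (0.1% SRB, 10% TCA fix, 560 nm) for cytotoxicity.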

[3] = read-out: Monocyte Chemoattractant Protein-1 (MCP1), CCL2 (gene 6347); test: BSK_3C_MCP1: BioMAP Diversity Plus: 3C Assay for Monocyte Chemoattractant Protein-1 (MCP1) Biomarker Activity (AID 2283017); conditions: primary human endothelial cells (HUVEC); actives raise or lower the signal
Outline: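 Using human vascular primary endothelium, researchers measured MCP-1 by ELISA 24 h after treatment, with DMSO serving as negative control for bidirectional fitting.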

[4] = read-out: Monocyte Chemoattractant Protein-1 (MCP1), CCL2 (gene 6347); test: BSK_4H_MCP1: BioMAP Diversity Plus: 4H Assay for Monocyte Chemoattractant Protein-1 (MCP1) Biomarker Activity (AID 2283018); conditions: primary human endothelial cells (HUVEC); actives raise or lower the signal
Outline: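 ELISA read-out of MCP-1 from human vascular endothelial primary cells taken at 24 hours after compound exposure. Activity was fitted in both directions relative to DMSO, which served as negative control.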

[5] = read-out: Human Leukocyte Antigen - DR isotype (HLADR), HLA-DRA (gene 3122); test: BSK_3C_HLADR: BioMAP Diversity Plus: 3C Assay for Human Leukocyte Antigen - DR isotype (HLADR) Biomarker Activity (AID 2283019); conditions: primary human endothelial cells (HUVEC); actives raise or lower the signal
Outline: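 Compound added to primary HUVEC cultures, 24 h incubation, then HLA-DR determined by ELISA; endpoint derived by bidirectional fitting relative to DMSO negative control.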

[6] = read-out: Interleukin-8 (IL8), CXCL8 (gene 3576); test: BSK_3C_IL8: BioMAP Diversity Plus: 3C Assay for Interleukin-8 (IL8) Biomarker Activity (AID 2283020); conditions: primary human endothelial cells (HUVEC); actives raise or lower the signal
Outline: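 ELISA read-out of IL-8 from human umbilical vein endothelium, measured 24 h after chemical dosing. Activity is expressed relative to DMSO negative control, with both increases and decreases fitted.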

[7] = read-out: Monokine induced gamma interferon (MIG), CXCL9 (gene 4283); test: BSK_3C_MIG: BioMAP Diversity Plus: 3C Assay for Monokine induced gamma interferon (MIG) Biomarker Activity (AID 2283021); conditions: primary human endothelial cells (HUVEC); actives raise or lower the signal
Outline: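 Read-out is ELISA detection of MIG on human umbilical vein endothelial cells, taken 24 h after dosing. Gain or loss of signal was scored relative to DMSO controls using bidirectional curve fitting.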

[8] = BSK_3C_SRB: Viability Assessment in the BioMAP Diversity Plus: 3C Assay (AID 2283023); conditions: primary human endothelial cells (HUVEC);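 further: fitted both ways against DMSO so a hit may be signal rise or drop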
Outline: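 Overt cytotoxicity is gauged in parallel confluent HUVEC cultures by SRB total-protein staining at the time of biomarker measurement, 24 h after dosing. Gain or loss of signal is fitted versus DMSO.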

[9] = read-out: Matrix Metallopeptidase 1 (MMP1), MMP1 (gene 4312); test: BSK_BE3C_MMP1: BioMAP Diversity Plus: BE3C Assay for Matrix Metallopeptidase 1 (MMP1) Biomarker Activity (AID 2283024); conditions: primary human bronchial epithelial cells; actives raise or lower the signal
Outline: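 Human bronchial epithelial cells (BE3C system) exposed to compound for 24 h; MMP1 then quantified by ELISA. Activity was fitted in both directions relative to DMSO.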

[10] = BSK_3C_Vis: BioMAP Diversity Plus: 3C Assay for Morphology Visualization (AID 2283025); conditions: primary human endothelial cells (HUVEC);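 further: fitted both ways so gain or loss versus DMSO counts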;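 on AC50: light microscopy image of cell morphology used as background control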
Outline: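 Chemicals were added to primary human umbilical vein endothelium, cells were incubated 24 h, and morphology was then visualized by light microscopy. Gain or loss of signal was fitted bidirectionally relative to DMSO.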

[11] = read-out: Pselectin, SELP (gene 6403); test: BSK_4H_Pselectin: BioMAP Diversity Plus: 4H Assay for Pselectin Biomarker Activity (AID 2283026); conditions: primary human endothelial cells (HUVEC); actives raise or lower the signal
Outline: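 ELISA read-out of P-selectin on human umbilical vein endothelium after 24 h of dosing. Values derive from bidirectional fitting relative to DMSO. Parallel SRB protein staining flagged overt cytotoxicity.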

[12] = BSK_4H_SRB: Viability Assessment in the BioMAP Diversity Plus: 4H Assay (AID 2283027); conditions: primary human endothelial cells (HUVEC);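 further: cells exposed to compound for 24 h before staining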;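 on AC50: curves fitted both ways versus DMSO so AC50 may be loss or gain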
Outline: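 Human umbilical vein endothelial cells were dosed with chemical and, after 24 h, fixed with 10% TCA, stained with 0.1% sulforhodamine B, and read at 560 nm to give total protein as a cytotoxicity measure. Bidirectional fitting relative to DMSO control.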

[13] = read-out: Thrombomodulin, THBD (gene 7056); test: BSK_3C_Thrombomodulin: BioMAP Diversity Plus: 3C Assay for Thrombomodulin Biomarker Activity (AID 2283029); conditions: primary human endothelial cells (HUVEC); actives raise or lower the signal
Outline: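 Read-out is ELISA of thrombomodulin on human umbilical vein endothelium 24 h after chemical dosing. Gain or loss of signal is scored relative to DMSO. Overt cytotoxicity is checked in parallel cultures by sulforhodamine B staining.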

[14] = read-out: Urokinase-type plasminogen activator receptor (uPAR), PLAUR (gene 5329); test: BSK_4H_uPAR: BioMAP Diversity Plus: 4H Assay for Urokinase-type plasminogen activator receptor (uPAR) Biomarker Activity (AID 2283030); conditions: primary human endothelial cells (HUVEC); actives raise or lower the signal
Outline: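 Endpoint derived via bidirectional curve fitting against DMSO baseline; readout was ELISA detection of uPAR on umbilical vein endothelial cells at 24 h post-treatment, with SRB-stained parallel cultures assessing cytotoxicity.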

[15] = read-out: Vascular endothelial growth factor receptor 2 (Homo sapiens) (UniProt P35968); test: BSK_4H_VEGFRII: BioMAP Diversity Plus: 4H Assay for Vascular endothelial growth factor receptor 2 (VEGFR2) Biomarker Activity (AID 2283031); conditions: primary human endothelial cells (HUVEC); actives raise or lower the signal
Outline: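 In this multiplexed HUVEC system, biomarker ELISA was performed after 24 h chemical exposure. Parallel SRB staining (TCA fixation, 560 nm) tracked cytotoxicity; DMSO served as baseline.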

[16] = biological target: Retinoic acid receptor RXR-alpha (Homo sapiens) (UniProt P19793); test: ATG_RXRa_TRANS: Attagene TRANS-FACTORIAL HepG2 Assay for human Retinoid X Receptor alpha (RXRa) (AID 2283012; active means hit-call score of the fitted dose curve at least 0.9, where 1 is the maximum)
Outline: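 Transient transfection of human HepG2 with multiple GAL4-UAS reporter constructs; 24 h compound exposure; total RNA isolated, reverse-transcribed, PCR-amplified, 6-FAM labelled, HpaI-cut, resolved by capillary electrophoresis. Positive-direction fit versus DMSO.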

[17] = BSK_BE3C_SRB: Viability Assessment in the BioMAP Diversity Plus: BE3C Assay (AID 2283028); conditions: primary human bronchial epithelial cells
Outline: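 SRB total-protein staining (0.1%, after TCA fixation) of chemically dosed human bronchial epithelial primary cells at 24 h; DMSO serves as the negative control for bidirectional curve fitting.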

[18] = biological target: human Retinoid X Receptor beta (RXRb), RXRB (gene 6257) (UniProt P28702); test: ATG_RXRb_TRANS: Attagene TRANS-FACTORIAL HepG2 Assay for human Retinoid X Receptor beta (RXRb) (AID 2283013; active means hit-call score of the fitted dose curve at least 0.9, where 1 is the maximum)
Outline: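 Transfect HepG2 with GAL4-UAS multi-reporter constructs (chimeric NR-Gal4, TRANS format); dose compound 24 h; isolate RNA, RT-PCR, FAM primer extension, HpaI digest; quantify by capillary electrophoresis; positive direction vs DMSO.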

[19] = biological target: human Vitamin D Receptor (VDR), VDR (gene 7421) (UniProt P11473); test: ATG_VDR_TRANS: Attagene TRANS-FACTORIAL HepG2 Assay for human Vitamin D Receptor (VDR) (AID 2283022; active means hit-call score of the fitted dose curve at least 0.9, where 1 is the maximum)
Outline: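 Multiplexed TRANS reporter in HepG2; 24 h treatment; reporter mRNA by RT-PCR plus capillary electrophoresis; upregulation scored relative to DMSO.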

Measured: AC50

Chain of E-selectin (Homo sapiens) (P16581 whole entry, looked up): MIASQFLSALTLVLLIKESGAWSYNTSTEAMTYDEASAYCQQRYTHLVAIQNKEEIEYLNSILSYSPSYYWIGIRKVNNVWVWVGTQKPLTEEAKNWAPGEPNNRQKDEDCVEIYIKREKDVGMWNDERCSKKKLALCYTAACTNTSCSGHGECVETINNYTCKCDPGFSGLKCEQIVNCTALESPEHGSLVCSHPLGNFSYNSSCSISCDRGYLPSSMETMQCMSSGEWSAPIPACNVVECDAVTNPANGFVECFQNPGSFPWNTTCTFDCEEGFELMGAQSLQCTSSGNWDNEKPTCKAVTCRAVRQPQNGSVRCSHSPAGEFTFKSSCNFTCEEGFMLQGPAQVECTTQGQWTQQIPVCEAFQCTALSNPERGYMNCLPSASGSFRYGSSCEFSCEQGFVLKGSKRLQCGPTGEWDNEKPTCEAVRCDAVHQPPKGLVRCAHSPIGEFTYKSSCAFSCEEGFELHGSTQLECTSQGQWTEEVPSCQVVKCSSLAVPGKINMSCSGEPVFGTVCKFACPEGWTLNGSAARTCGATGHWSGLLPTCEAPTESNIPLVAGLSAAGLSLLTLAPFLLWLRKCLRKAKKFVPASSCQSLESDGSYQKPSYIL
Chain of human Vitamin D Receptor (VDR), VDR (gene 7421) (P11473 whole entry, looked up): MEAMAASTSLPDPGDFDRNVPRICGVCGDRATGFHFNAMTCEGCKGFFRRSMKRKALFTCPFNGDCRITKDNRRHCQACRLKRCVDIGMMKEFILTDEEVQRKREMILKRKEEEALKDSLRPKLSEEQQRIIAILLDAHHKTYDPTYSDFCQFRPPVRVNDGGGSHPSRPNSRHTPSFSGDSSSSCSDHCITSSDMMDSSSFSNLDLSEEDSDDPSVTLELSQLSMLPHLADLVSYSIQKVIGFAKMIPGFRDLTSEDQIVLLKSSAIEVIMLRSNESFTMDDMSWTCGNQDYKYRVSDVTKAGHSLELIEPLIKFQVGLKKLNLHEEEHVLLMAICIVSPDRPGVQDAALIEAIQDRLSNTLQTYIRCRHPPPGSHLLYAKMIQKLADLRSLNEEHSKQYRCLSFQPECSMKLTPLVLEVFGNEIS
Chain of human Retinoid X Receptor beta (RXRb), RXRB (gene 6257) (P28702 whole entry, looked up, the tested form may be a part): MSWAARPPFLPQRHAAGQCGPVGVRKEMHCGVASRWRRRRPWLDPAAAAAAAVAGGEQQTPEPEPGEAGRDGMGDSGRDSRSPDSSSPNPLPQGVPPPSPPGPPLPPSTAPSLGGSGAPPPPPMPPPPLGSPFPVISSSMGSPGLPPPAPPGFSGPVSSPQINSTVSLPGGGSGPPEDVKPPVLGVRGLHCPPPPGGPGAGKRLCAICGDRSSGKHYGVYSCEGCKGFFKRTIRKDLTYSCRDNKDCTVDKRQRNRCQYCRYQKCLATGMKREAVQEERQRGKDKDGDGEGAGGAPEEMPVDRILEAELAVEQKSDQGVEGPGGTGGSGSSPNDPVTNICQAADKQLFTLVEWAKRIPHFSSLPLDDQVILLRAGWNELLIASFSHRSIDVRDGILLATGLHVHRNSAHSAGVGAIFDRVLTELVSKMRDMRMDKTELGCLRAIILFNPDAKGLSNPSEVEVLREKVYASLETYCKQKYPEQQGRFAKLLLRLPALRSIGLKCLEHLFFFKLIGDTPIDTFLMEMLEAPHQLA
Chain of Retinoic acid receptor RXR-alpha (Homo sapiens) (P19793 whole entry, looked up, the tested form may be a part): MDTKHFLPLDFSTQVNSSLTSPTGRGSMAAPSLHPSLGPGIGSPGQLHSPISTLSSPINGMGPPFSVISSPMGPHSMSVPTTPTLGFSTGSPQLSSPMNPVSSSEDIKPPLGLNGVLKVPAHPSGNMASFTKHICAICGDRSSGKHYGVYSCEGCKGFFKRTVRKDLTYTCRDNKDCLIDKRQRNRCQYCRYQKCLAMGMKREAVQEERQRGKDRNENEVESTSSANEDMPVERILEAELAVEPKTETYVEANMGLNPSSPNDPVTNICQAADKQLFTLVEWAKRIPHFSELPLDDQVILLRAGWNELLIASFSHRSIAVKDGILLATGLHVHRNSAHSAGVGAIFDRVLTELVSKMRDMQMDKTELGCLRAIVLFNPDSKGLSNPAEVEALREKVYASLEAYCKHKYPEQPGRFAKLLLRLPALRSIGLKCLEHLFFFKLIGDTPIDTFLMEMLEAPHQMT

CC1(C)CC(N=C=O)CC(C)(CN=C=O)C1 (stereo not drawn)
active: [10] 39 µM
inactive: [1] | [2] | [3] | [4] | [5] | [6] | [7] | [8] | [9] | [11] | [12] | [13] | [14] | [15]

Cc1nc(-c2ccc3c(c2)CCN(CCC2CCC(NC(=O)/C=C/c4ccc(F)cc4)CC2)CC3)no1 (stereo not drawn)
inactive: [1] | [2] | [3] | [4] | [7] | [9] | [14] | [15]
active: [5] 5.83 µM | [6] 7.5 µM | [8] 6.26 µM | [10] 6.4 µM | [11] 5.65 µM | [12] 6.89 µM | [13] 9.3 µM

Nc1ccc(S(=O)(=O)c2ccc(N)cc2)cc1
inactive: [16] | [1] | [2] | [3] | [4] | [5] | [6] | [7] | [8] | [9] | [10] | [11] | [12] | [17] | [13] | [14] | [15]

Cc1cccc(Nc2cc(Cl)nc(SCC(=O)O)n2)c1C
inactive: [1] | [2] | [3] | [4] | [5] | [6] | [7] | [8] | [9] | [10] | [11] | [12] | [17] | [13] | [14] | [15]

CC=Cc1ccc(O)c(OC)c1
inactive: [16] | [1] | [2] | [3] | [4] | [5] | [6] | [7] | [8] | [9] | [10] | [11] | [12] | [13] | [14] | [15]

CC(C)c1ccc(C(=O)N=C(N)N)cc1S(C)(=O)=O
inactive: [1] | [2] | [3] | [4] | [5] | [6] | [7] | [8] | [9] | [10] | [11] | [12] | [13] | [14] | [15]

Cc1ccccc1Cl
inactive: [18] | [1] | [2] | [3] | [4] | [5] | [6] | [7] | [8] | [9] | [10] | [11] | [12] | [13] | [14] | [15]

CCCCN(CCCC)CCCC
inactive: [18] | [1] | [2] | [3] | [4] | [5] | [6] | [7] | [19] | [8] | [9] | [10] | [11] | [12] | [13] | [14] | [15]

COc1ccc(C)cc1N
inactive: [1] | [2] | [3] | [4] | [5] | [6] | [7] | [19] | [8] | [9] | [10] | [11] | [12] | [13] | [14] | [15]

Cc1ccc(C)c(C)c1
inactive: [16] | [1] | [2] | [3] | [4] | [5] | [6] | [7] | [8] | [9] | [10] | [11] | [12] | [17] | [13] | [14] | [15]

CCCCCCCCCCCCCCCC
inactive: [16] | [1] | [2] | [3] | [4] | [5] | [6] | [7] | [8] | [9] | [10] | [11] | [12] | [17] | [13] | [14] | [15]

CNC(=O)[C@H]1O[C@@H](n2cnc3c(NCc4cc(Cl)ccc4OCc4cc(C)no4)ncnc32)[C@H](O)[C@@H]1N
inactive: [18] | [1] | [2] | [3] | [4] | [5] | [6] | [7] | [19] | [8] | [9] | [10] | [11] | [12] | [17] | [13] | [14] | [15]

COc1ccc(S(=O)(=O)N2C(=O)[C@@](c3ccccc3OC)(N3C[C@H](O)C[C@H]3C(=O)N(C)C)c3cc(Cl)ccc32)c(OC)c1
active: [3] 20 µM | [5] 32.6 µM | [6] 31.5 µM | [8] 27 µM | [10] 39 µM | [12] 29.3 µM | [14] 8.31 µM
inactive: [1] | [2] | [4] | [7] | [19] | [9] | [11] | [13] | [15]

CCCCCCCCCCO
inactive: [1] | [2] | [3] | [4] | [5] | [6] | [7] | [19] | [8] | [9] | [10] | [11] | [12] | [17] | [13] | [14] | [15]

OC[C@@H](O)[C@@H](O)[C@H](O)[C@H](O)CO
inactive: [1] | [2] | [3] | [4] | [5] | [6] | [7] | [8] | [9] | [10] | [11] | [12] | [13] | [14] | [15]
